Our source for the growth values is PubChem BioAssay (NCI).

About 83,000 compounds went through this panel and 20% of them were active in at least one assay; those are over-represented in the sample as a whole.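 Results are percent growth after 48 hours of single-concentration exposure. 100 means growth as in untreated cells, lower positive values show inhibition; negative values down to -100 show cell death.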 The source made the active and inactive calls.

The subject of the test is EKVX NSCLC. In words: NCI-60 one-dose screen, 48 h (100 = growth as untreated, 0 = no growth, -100 = all killed). The conditions noted are these: 10 µM unless noted. The protocol:
Growth inhibition of the EKVX human Non-Small Cell Lung tumor cell line is measured as a screen for anti-cancer activity. Cells are grown in 96 well plates and exposed to the test compound for 48 hours. Compounds are tested at a single concentration, which is 10^-5 M for most compounds. The reported endpoint is percent growth (GI% or GIPRCNT), where numbers from 0 - 100% represent growth inhibition, and numbers from -100% - 0 represent cell death. For example, a value of 40 represents 60% growth inhibition. A value of 0 means no net growth occurred over the course of the experiment. A value of -40 indicates 40% of cells at the beginning of the experiment died by the end of the experiment. A value of -100 means all cells are dead at the end of the experiment.
NCI-60 Human Tumor Cell Lines Screen was performed using the standard one-dose NCI protocol, which is described in more detail at https://dtp.cancer.gov/discovery_development/nci-60/default.htm.
Compounds with GIPRCNT values below 10 were considered active. Activity score was based on GIPRCNT using the following formula: […]
Score is 0 for GIPRCNT values of 100 or above, 50 for GIPRCNT values of 0, and 100 for GIPRCNT values of -100.
`COc1ccc(C2=CC(c3cc(OC)c(OC)c(OC)c3)n3ncnc3N2)cc1` (stereo not given): the growth was 66.7% (inactive).

Take `CCc1n(Cc2ccc3ccccc3n2)cc[n+]1Cc1ccc2ccccc2n1`: the growth is 31.9% (inactive). For `COc1ccc(-c2n[nH]c(=O)c3nc(NC(=S)Nc4ccc(Oc5ccccc5)cc4)sc23)cc1` the value was 106% (inactive). For `CN(CCCNC(=O)Cc1ccc2ccc3cccc4ccc1c2c34)CCCNc1cc(-c2ccc3ccccc3c2)nc2ccccc12` the value was -44.6% (active); for `O=C(Oc1ccc(CCl)cc1)c1ccccc1`, -100% (active). To `O=C(/C=C(O)/C=C/c1cccc2[nH]ccc12)/C=C/c1cccc2[nH]ccc12` belongs 97.8% (inactive). As to `CCCCCCCC/C=C\CCCCCCCCOc1ccc(CC(=O)NCC[N+]2(C)CCOCC2)cc1`, the growth was 91.2% (inactive). For `C[n+]1ccc(CCc2c[nH]c3ccccc23)cc1` the value was 53.9% (inactive).

As for `CCOC(=O)C(Cc1ccc(OC)cc1)C(=O)OCC`, the growth was 69.3% (inactive).

Take `O=C1NC(=O)/C(=C/c2c(-c3ccccc3)nc3sc(COc4ccccc4)nn23)S1`: the growth was 91.9% (inactive). On to `Cc1ccc(C(=O)c2ccc(CC(=O)N=Nc3c(O)[nH]c4ccc(Br)cc34)n2C)cc1`, for which the growth is 74.3% (inactive).

For the molecule `O=C1c2cccc3cccc(c23)C(=O)N1C/C=C/c1ccc2c3c(cccc13)C(=O)N(CCO)C2=O`, the growth is 91.5% (inactive). For `CN(CCCNC(=O)CCOCCOCCOCCNC(=O)Cc1ccc2ccc3cccc4ccc1c2c34)CCCNc1cc(-c2ccc3ccccc3c2)nc2ccccc12` the value was -65.8% (active); for `c1ccc2c(c1)CCCc1nnc3nc4ccccc4n3c1-2`, 37.7% (inactive); for `Cc1nn(-c2ccccc2)c(N)c1N=C1NC(=O)/C(=C/c2ccc(Br)cc2)S1`, 87.7% (inactive).

On to `CCOc1ccc(-n2nc(C(=O)NCc3ccccc3OC)nc2-c2cc(OC)c(OC)c(OC)c2)cc1`, for which the growth was 41.3% (inactive).

On to `CC1(C)[C@@H](O[C@@H]2OC[C@@H](O[C@@H]3O[C@H](CO)[C@@H](O)[C@H](O)[C@H]3O[C@@H]3OC[C@@H](O)[C@H](O)[C@H]3O)[C@H](O)[C@H]2O[C@@H]2O[C@H](CO)[C@@H](O)[C@H](O)[C@H]2O)CC[C@]2(C)[C@H]3CC[C@]45OC[C@@]6(CC[C@](C)(C=O)C[C@H]64)[C@H](O)C[C@@]5(C)[C@]3(C)CC[C@@H]12`, for which the growth was -65.4% (active). In the case of `O=C1/C(=C/c2ccc(O)c(O)c2)COc2ccc(-c3ccccc3)cc21`, the growth was 78.8% (inactive). As for `O=C(CCl)NNc1nccc(Nc2ccc(S(=O)(=O)Nc3ccncc3)cc2)n1`, the growth was 62.2% (inactive). On to `Cc1ncc(C(=O)Nc2ccc(CN3CCN(C)CC3)c(C(F)(F)F)c2)cc1C#Cc1cnc(N)c2ncccc12`, for which the growth is 42.8% (inactive). To `Cc1ccc(S(=O)(=O)Oc2ccc3sc4cccc(NCCN(C)C)c4c(=O)c3c2)cc1` belongs -84% (active); to `COC(=O)c1ccc(NC(=O)Nc2ccc(C(=O)OC)cc2)cc1`, 118% (inactive).

Regarding `CCOC(=O)c1[nH]c2c(c1C)-c1[nH]c(=O)c(S(=O)(=O)c3ccccc3)cc1SC2`, the growth was 8.42% [100 µM] (active). For `FC(F)(F)Oc1cccc(-c2cnc3ccc(-c4ccncc4)nn23)c1` the value was 28.4% (inactive); for `O=C(O)[C@@H](Cc1ccc2ccccc2c1)NC(=O)n1c2ccccc2c2ccccc21`, 47.9% (inactive).

Take `CCOC(=O)C#Cc1c(C(=O)OCC)nnn1Cc1ccc(C(F)(F)F)cc1`: the growth is 93.6% (inactive). For `C=C1C(=O)O[C@H]2[C@H]1CC/C(Cn1cc(CCC)nn1)=C\CC[C@@]1(C)O[C@@H]21` the value was 77.4% (inactive); for `O=[N+]([O-])c1cc(NS(=O)(=O)c2ccccc2)ccc1NS(=O)(=O)c1ccccc1`, 119% (inactive). For `Nc1nc(NC(=O)Nc2ccc(C(=O)O)cc2)nn1-c1ccc(S(N)(=O)=O)cc1` the value was 105% (inactive); for `O=c1nc(-c2ccccc2)c2cc(-c3ccc(C(F)(F)F)nc3)ccc2[nH]1`, 97.8% (inactive). For `COC(=O)c1c2c(c(C)[n+]([O-])c1C)C(=O)C(NCc1ccc(OC)cc1)=CC2=O` the value was 55% (inactive); for `COc1ccc(NC(=O)Nc2ccc(OCCCCCC(=O)NO)cc2)cc1`, 121% (inactive); for `O=C(Nc1cnc(Nc2ccc(N3CCOCC3)nc2)nc1Oc1ccc(C(F)(F)F)cc1)c1ccncc1`, 100% (inactive). Regarding `COc1ccc(/C=C/C(=O)c2cc(OC)c(OC)c(OC)c2)cc1OCC(=O)Nc1nc2ccc(OC(F)(F)F)cc2s1`, the growth was 62.1% (inactive).

In the case of `CCOC(=O)c1c(C)nc2ccccc2c1/C=C/c1cccs1`, the growth is 67.6% (inactive). As to `COc1cc(C2C(C(=O)OCc3ccccc3)=C(C)NC(C)=C2C(=O)OCc2ccccc2)cc(OC)c1OC`, the growth is 31.5% (inactive). For `CN1CCN(C(=O)C(C)(C)c2ccc(C(=O)Nc3cn4cc(-c5ccncc5)ccc4n3)cc2)CC1` the value was 17.9% (inactive). On to `CCCn1cnc2c(c1=N)C(c1ccc(F)cc1)c1sc3c(F)cccc3c1O2` (stereo not given), for which the growth is 76.5% (inactive). On to `C#CCO[C@H]1CC(CC#C)(CC#C)C(=O)[C@@H]2[C@H]1[C@H]1C[C@@H]3[C@@]4(C)CCC[C@@](C)(C(=O)OC)[C@@H]4CC[C@@]23C=C1C(C)C`, for which the growth is 94.7% (inactive). To `CCOc1c(OC)cc2c(c1O)C(=O)N[C@@H]1[C@@H](O)[C@@H](O)[C@H](O)C[C@@H]21` belongs 98% (inactive).
